According to PMC7862700, “An all-to-all approach to the identification of sequence-specific readers for epigenetic DNA modifications on cytosine”:

Legend:
Assay in all cases: DAPPL (digital affinity profiling via proximity ligation, sequencing); 10 mM Tris-HCl pH 7.5, 50 mM NaCl, 1 mM DTT, 4% glycerol, room temperature, 30 min; GST-TFs on glutathione beads, 16-mer random dsDNA library, 0.1% formaldehyde crosslink after washing; high values mean tight binding
FLI1 = target: T1, FLI1 (Homo sapiens, UniProt Q01543 1-452); settings: protein: recombinant; tags: N-terminal GST; dsDNA, one strand shown
T1 sequence: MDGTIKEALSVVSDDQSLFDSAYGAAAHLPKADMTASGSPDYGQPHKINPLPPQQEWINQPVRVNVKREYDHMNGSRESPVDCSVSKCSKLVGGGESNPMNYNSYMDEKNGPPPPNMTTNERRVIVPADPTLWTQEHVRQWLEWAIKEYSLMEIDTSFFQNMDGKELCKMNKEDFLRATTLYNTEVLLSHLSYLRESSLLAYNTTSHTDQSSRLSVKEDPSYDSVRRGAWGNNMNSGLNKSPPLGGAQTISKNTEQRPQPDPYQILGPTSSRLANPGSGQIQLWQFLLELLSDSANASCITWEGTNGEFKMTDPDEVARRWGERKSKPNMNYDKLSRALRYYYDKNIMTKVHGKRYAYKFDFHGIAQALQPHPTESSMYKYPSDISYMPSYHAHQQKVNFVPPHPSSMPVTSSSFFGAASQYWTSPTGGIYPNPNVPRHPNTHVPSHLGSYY
Outline: (§1)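 The binding signal reported is, for every hexamer, its read frequency for a factor over its read frequency for the tag-only sample. Reads came from pools of yeast-expressed, GST-fused human transcription factors on glutathione beads, barcoded with DNA and mixed with that sample, which were incubated with 200 nmole of a random double-stranded 16-mer DNA library in Tris/NaCl/DTT/glycerol buffer at room temperature for 30 min. After washing, the pools were crosslinked with 0.1% formaldehyde, proximity-ligated with BsaI/T4 ligase for 1 h at 37 °C, PCR-amplified and sequenced on an Illumina NextSeq500.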

ELK1 = target: T2, ELK1 (Homo sapiens, UniProt P19419 1-428); settings: protein: recombinant; tags: N-terminal GST; dsDNA, one strand shown
T2 sequence: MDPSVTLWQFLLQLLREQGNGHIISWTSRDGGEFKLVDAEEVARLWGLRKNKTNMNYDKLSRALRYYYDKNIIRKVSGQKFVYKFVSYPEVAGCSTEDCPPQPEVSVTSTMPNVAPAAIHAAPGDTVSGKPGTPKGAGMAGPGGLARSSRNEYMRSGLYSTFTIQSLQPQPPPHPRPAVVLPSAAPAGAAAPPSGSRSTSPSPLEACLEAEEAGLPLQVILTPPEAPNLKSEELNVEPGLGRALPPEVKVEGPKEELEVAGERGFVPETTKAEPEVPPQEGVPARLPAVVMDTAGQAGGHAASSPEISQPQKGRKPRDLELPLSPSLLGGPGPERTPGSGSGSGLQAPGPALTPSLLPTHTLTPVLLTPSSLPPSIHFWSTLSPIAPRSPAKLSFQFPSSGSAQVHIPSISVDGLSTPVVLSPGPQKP
Outline: as §1

GABPA = target: T3, GABPA (Homo sapiens, UniProt Q06546 1-454); settings: protein: recombinant; tags: N-terminal GST; dsDNA, one strand shown
T3 sequence: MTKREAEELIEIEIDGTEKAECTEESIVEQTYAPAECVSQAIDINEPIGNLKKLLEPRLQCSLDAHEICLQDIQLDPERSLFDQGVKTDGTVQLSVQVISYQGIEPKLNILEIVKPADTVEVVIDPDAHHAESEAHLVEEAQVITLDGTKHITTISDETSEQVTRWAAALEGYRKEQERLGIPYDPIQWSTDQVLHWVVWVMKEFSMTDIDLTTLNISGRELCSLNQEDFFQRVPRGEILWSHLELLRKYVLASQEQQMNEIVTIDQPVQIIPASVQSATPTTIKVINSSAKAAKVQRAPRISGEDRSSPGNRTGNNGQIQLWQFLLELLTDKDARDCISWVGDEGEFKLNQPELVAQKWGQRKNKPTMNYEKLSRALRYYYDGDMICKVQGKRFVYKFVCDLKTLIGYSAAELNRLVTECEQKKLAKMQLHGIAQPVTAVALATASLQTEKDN
Outline: as §1

ERG = target: T4, ERG (Homo sapiens, UniProt P11308 1-479); settings: protein: recombinant; tags: N-terminal GST; dsDNA, one strand shown
T4 sequence: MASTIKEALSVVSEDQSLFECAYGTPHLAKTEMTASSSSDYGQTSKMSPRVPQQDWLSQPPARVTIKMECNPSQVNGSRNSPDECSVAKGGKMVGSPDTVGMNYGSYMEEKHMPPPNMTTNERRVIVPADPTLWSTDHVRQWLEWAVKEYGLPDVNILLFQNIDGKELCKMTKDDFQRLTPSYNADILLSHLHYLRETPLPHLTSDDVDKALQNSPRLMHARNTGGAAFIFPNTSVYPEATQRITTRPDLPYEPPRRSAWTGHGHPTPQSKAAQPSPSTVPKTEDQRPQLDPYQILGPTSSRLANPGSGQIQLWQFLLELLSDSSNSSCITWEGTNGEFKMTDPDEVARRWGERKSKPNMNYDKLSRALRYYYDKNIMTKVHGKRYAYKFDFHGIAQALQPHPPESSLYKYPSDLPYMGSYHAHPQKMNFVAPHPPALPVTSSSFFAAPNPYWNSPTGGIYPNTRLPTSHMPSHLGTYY
Outline: as §1

ELF1 = ELF1 (Homo sapiens, UniProt P32519 1-619); settings: protein: recombinant; tags: N-terminal GST; dsDNA, one strand shown
Outline: as §1

EHF = target: T5, EHF (Homo sapiens, UniProt Q9NZC4 1-300); settings: protein: recombinant; tags: N-terminal GST; dsDNA, one strand shown
T5 sequence: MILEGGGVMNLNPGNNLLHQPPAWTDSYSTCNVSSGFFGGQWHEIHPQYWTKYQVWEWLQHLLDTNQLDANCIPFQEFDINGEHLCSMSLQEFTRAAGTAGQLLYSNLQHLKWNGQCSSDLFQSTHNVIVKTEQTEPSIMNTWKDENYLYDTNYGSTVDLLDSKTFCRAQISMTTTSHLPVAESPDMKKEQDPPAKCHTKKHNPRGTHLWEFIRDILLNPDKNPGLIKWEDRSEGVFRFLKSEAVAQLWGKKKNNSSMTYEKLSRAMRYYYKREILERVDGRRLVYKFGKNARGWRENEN
Outline: as §1

SPI1 = SPI1 (Homo sapiens, UniProt P17947 1-270); settings: protein: recombinant; tags: N-terminal GST; dsDNA, one strand shown
Outline: as §1

SPIB = SPIB (Homo sapiens, UniProt Q01892 1-262); settings: protein: recombinant; tags: N-terminal GST; dsDNA, one strand shown
Outline: as §1

ELK3 = target: T6, ELK3 (Homo sapiens, UniProt P41970 1-407); settings: protein: recombinant; tags: N-terminal GST; dsDNA, one strand shown
T6 sequence: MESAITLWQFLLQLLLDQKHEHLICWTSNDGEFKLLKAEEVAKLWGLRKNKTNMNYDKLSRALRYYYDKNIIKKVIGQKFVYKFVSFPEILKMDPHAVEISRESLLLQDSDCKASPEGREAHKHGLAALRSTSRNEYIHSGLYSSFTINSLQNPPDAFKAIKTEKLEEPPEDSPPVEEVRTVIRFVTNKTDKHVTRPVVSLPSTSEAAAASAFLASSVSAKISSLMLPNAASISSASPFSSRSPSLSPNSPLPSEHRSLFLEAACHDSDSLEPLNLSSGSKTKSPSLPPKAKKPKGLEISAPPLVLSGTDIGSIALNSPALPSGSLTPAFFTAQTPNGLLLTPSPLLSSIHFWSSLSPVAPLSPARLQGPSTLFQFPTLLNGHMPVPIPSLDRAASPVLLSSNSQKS
Outline: as §1

FEV = target: T7, FEV (Homo sapiens, UniProt Q99581 1-238); settings: protein: recombinant; tags: N-terminal GST; dsDNA, one strand shown
T7 sequence: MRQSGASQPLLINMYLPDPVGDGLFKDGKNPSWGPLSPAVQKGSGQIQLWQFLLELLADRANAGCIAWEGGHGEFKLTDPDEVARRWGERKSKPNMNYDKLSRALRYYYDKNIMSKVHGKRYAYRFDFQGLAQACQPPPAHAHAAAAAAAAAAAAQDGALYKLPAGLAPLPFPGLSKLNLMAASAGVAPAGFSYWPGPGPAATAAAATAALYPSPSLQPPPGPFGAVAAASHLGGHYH
Outline: as §1

ETV5 = ETV5 (Homo sapiens, UniProt P41161 1-510); settings: protein: recombinant; tags: N-terminal GST; dsDNA, one strand shown
Outline: as §1

HSF1 = HSF1 (Homo sapiens, UniProt Q00613 1-529); settings: protein: recombinant; tags: N-terminal GST; chain copies: 3; dsDNA, one strand shown
Outline: as §1

SPIC = target: T8, SPIC (Homo sapiens, UniProt Q8N5J4 1-248); settings: protein: recombinant; tags: N-terminal GST; dsDNA, one strand shown
T8 sequence: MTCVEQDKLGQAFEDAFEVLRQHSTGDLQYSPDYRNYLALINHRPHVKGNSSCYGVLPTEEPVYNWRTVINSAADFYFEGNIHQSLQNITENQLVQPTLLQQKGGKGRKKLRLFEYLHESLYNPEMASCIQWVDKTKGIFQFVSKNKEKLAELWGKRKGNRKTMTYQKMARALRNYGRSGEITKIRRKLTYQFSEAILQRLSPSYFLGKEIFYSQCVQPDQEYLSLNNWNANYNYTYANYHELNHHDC
Outline: as §1

ELF4 = ELF4 (Homo sapiens, UniProt Q99607 1-663); settings: protein: recombinant; tags: N-terminal GST; dsDNA, one strand shown
Outline: as §1

ELK4 = target: T9, ELK4 (Homo sapiens, UniProt P28324-2 1-405); settings: protein: recombinant; tags: N-terminal GST; dsDNA, one strand shown
T9 sequence: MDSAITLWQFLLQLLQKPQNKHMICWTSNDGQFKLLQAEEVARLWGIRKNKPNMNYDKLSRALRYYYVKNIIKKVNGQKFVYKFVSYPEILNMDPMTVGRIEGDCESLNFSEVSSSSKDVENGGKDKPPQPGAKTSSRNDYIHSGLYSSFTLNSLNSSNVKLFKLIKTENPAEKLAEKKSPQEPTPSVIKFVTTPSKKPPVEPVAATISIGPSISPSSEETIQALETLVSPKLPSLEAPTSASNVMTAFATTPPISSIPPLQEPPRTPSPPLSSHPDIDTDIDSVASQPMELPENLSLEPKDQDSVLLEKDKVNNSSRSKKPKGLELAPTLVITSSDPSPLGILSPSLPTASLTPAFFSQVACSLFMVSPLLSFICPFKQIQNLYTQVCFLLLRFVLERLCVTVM
Outline: as §1

ETV2 = target: T10, ETV2 (Homo sapiens, UniProt O00321 1-342); settings: protein: recombinant; tags: N-terminal GST; dsDNA, one strand shown
T10 sequence: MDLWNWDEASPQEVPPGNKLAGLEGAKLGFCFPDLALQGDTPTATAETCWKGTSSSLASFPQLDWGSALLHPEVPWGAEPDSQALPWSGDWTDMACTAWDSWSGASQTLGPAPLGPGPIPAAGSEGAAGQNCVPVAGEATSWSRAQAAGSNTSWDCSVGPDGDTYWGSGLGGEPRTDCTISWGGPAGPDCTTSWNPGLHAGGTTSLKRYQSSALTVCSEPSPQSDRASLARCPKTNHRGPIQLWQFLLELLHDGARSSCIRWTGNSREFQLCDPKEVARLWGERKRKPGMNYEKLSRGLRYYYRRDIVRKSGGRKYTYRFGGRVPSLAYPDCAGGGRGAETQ
Outline: as §1

ELF3 = target: T11, ELF3 (Homo sapiens, UniProt P78545 1-371); settings: protein: recombinant; tags: N-terminal GST; dsDNA, one strand shown
T11 sequence: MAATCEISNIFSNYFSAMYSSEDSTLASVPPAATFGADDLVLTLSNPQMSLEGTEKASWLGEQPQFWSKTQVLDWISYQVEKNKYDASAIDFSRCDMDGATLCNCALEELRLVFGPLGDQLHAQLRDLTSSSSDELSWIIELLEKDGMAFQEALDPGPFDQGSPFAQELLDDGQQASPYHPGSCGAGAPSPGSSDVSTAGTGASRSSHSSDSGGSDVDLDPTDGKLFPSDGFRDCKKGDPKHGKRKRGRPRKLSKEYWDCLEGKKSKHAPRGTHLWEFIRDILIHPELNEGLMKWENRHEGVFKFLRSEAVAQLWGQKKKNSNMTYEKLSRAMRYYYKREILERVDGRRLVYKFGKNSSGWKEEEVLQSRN
Outline: as §1

ETV1 = ETV1 (Homo sapiens, UniProt P50549 1-477); settings: protein: recombinant; tags: N-terminal GST; dsDNA, one strand shown
Outline: as §1

Chain of HSF1 (Q00613 whole entry): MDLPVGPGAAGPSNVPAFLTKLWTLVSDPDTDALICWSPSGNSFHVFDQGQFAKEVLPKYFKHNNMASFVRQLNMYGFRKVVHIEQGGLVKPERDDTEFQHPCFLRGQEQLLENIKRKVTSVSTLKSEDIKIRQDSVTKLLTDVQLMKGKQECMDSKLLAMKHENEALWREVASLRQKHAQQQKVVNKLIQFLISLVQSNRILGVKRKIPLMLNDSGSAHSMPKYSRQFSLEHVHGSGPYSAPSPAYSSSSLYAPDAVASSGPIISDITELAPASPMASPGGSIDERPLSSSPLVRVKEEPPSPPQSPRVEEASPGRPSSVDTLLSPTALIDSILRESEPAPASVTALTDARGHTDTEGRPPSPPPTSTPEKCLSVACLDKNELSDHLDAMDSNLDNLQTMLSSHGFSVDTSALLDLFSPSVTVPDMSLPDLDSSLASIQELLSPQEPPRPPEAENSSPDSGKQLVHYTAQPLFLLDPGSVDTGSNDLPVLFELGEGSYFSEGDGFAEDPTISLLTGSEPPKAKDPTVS
Chain of ETV1 (P50549 whole entry): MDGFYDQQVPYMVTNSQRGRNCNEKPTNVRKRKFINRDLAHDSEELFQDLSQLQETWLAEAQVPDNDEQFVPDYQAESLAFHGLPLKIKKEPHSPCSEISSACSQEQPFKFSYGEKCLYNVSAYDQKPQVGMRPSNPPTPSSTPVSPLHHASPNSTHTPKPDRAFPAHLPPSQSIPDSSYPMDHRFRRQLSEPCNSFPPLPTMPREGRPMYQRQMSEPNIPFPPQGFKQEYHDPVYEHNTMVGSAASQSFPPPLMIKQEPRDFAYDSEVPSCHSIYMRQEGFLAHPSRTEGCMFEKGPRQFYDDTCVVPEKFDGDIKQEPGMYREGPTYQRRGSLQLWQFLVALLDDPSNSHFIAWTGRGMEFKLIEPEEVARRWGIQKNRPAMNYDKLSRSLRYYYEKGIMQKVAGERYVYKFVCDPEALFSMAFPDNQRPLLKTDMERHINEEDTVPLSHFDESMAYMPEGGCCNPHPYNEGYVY
Chain of SPIB (Q01892 whole entry): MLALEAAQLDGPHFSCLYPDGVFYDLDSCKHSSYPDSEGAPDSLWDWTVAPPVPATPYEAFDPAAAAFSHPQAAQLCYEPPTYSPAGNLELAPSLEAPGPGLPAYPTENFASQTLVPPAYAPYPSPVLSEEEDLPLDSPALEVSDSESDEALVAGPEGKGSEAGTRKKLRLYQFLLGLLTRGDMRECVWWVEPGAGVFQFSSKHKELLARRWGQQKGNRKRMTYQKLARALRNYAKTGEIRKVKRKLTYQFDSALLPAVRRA
Chain of ETV5 (P41161 whole entry): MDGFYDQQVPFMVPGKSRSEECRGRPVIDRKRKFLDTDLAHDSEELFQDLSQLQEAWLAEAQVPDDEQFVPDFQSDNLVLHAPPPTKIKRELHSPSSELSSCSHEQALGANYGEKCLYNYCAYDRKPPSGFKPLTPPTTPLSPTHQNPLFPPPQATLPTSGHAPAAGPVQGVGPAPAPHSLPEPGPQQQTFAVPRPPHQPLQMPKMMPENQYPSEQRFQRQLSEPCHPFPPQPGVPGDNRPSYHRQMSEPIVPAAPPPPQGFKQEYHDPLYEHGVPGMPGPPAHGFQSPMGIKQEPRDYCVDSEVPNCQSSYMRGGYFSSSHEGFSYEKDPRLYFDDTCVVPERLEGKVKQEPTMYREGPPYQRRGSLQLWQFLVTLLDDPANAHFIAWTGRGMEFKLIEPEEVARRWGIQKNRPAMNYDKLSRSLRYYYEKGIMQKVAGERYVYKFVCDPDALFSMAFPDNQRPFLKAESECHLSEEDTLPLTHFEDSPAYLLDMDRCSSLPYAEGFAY
Chain of ELF4 (Q99607 whole entry): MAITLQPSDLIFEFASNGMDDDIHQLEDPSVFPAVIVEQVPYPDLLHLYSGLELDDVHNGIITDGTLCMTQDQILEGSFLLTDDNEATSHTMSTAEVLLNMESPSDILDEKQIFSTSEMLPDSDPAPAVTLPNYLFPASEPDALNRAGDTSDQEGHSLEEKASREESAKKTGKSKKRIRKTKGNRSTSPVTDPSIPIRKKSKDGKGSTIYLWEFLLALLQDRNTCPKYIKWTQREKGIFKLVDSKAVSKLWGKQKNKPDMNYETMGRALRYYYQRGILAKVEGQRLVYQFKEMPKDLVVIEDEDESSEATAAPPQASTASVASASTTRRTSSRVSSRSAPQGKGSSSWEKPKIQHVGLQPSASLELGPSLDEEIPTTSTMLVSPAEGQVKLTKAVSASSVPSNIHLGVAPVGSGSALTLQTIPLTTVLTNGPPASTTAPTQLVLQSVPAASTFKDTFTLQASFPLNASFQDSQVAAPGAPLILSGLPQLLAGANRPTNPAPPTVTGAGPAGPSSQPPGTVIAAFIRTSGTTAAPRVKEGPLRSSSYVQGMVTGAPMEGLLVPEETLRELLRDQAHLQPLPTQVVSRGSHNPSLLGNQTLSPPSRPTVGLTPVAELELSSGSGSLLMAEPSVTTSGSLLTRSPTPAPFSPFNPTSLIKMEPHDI
Chain of ELF1 (P32519 whole entry): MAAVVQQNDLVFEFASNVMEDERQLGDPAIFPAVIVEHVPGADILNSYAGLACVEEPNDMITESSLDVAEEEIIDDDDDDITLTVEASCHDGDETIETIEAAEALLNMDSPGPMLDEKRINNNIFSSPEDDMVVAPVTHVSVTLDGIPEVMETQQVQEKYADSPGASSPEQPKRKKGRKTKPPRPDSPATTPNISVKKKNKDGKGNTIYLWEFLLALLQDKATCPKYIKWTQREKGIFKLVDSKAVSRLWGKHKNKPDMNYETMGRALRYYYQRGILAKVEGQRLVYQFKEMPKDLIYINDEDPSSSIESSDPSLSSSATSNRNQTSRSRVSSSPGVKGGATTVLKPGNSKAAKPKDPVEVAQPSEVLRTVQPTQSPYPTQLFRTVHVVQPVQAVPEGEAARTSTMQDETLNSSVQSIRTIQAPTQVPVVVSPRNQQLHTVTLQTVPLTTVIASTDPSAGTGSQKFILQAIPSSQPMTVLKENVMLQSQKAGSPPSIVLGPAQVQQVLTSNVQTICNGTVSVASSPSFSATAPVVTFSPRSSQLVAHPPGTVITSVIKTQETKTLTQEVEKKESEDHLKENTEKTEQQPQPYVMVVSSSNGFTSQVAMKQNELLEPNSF

Question: How did the binding signal (FLI1) turn out when AACTTG was run?
Answer: 1.26 fold enrichment (6-mer frequency, TF over GST control)

Question: What about the binding signal (ELK1) of the same sequence?
Answer: 1.2 fold enrichment (6-mer frequency, TF over GST control)

Question: What about the binding signal (GABPA) of the same sequence?
Answer: 1.18 fold enrichment (6-mer frequency, TF over GST control)

Question: And the binding signal (ERG)?
Answer: 1.11 fold enrichment (6-mer frequency, TF over GST control)

Question: And the binding signal (ELF1)?
Answer: 1.21 fold enrichment (6-mer frequency, TF over GST control)

Question: And the binding signal (EHF)?
Answer: 1.14 fold enrichment (6-mer frequency, TF over GST control)

Question: And the binding signal (SPI1)?
Answer: 1.15 fold enrichment (6-mer frequency, TF over GST control)

Question: And the binding signal (SPIB)?
Answer: 1.19 fold enrichment (6-mer frequency, TF over GST control)

Question: And the binding signal (ELK3)?
Answer: 1.08 fold enrichment (6-mer frequency, TF over GST control)

Question: And the binding signal (FEV)?
Answer: 1.17 fold enrichment (6-mer frequency, TF over GST control)

Question: What about the binding signal (ETV5) of the same sequence?
Answer: 1.14 fold enrichment (6-mer frequency, TF over GST control)

Question: What about the binding signal (HSF1) of the same sequence?
Answer: 1.09 fold enrichment (6-mer frequency, TF over GST control)

Question: What about the binding signal (SPIC) of the same sequence?
Answer: 1.27 fold enrichment (6-mer frequency, TF over GST control)

Question: What about the binding signal (ELF4) of the same sequence?
Answer: 1.28 fold enrichment (6-mer frequency, TF over GST control)

Question: What about the binding signal (ELK4) of the same sequence?
Answer: 1.11 fold enrichment (6-mer frequency, TF over GST control)

Question: And the binding signal (ETV2)?
Answer: 1.12 fold enrichment (6-mer frequency, TF over GST control)

Question: And the binding signal (ELF3)?
Answer: 1.19 fold enrichment (6-mer frequency, TF over GST control)

Question: And the binding signal (ETV1)?
Answer: 1.05 fold enrichment (6-mer frequency, TF over GST control)
